# Screening data (PubChem)
# CCHF vOTU inh-1: CCHFV vOTU protease inhibitors, primary screen, biochemical, Pep-AMC substrate, fluorescence; actives 0.55% (n = 370,000); inhibition, % at 11.5 µM; Crimean-Congo hemorrhagic fever virus L polyprotein viral ovarian tumor (vOTU) protease …; also: 0% = vehicle wells with enzyme and 100% = no enzyme wells
# Sa RN4220 lethal: growth inhibition of S. aureus RN4220, primary screen, OD600; 16 h; inhibition, % (no concentration beside the values); actives 0.33% (n = 330,000); AID 1259311, 2017; in the data active = inhibition above about 85%;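 also: plate controls were untreated cells for no effect and reference antibiotic for full effect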
# SARS 3CLpro inh: SARS-CoV 3CLpro protease inhibitors, primary screen, biochemical, quenched FRET; actives 0.14% (n = 290,000); AID 1706, 2009; inhibition, % at 6 µM; recombinant SARS-CoV 3CLpro, quenched FRET peptide cleavage; in the data active = inhibition above about 12%
# MazF activator: activators of E. coli MazEF toxin-antitoxin RNase, primary screen, biochemical, fluorescence, uHTS; Endoribonuclease toxin MazF (Escherichia coli (strain K12)), P0AE70; FAM/BHQ RNA-DNA oligo cleavage fluorescence, 5 h; activation, % at 20 µM; actives 0.32% (n = 350,000); AID 504720, 2011; in the data active = activation above about 50%
# Target sequence (P0AE70 whole entry, looked up): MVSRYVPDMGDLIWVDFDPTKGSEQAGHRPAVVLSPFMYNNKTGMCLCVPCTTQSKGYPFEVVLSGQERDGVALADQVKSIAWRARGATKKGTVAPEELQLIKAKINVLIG
# Sa ugtP lethal: growth inhibition of ugtP-null S. aureus, primary screen, RN4220 ugtP deletion, OD600 | 16 h | growth inhibition, % (concentration not given with the values) | actives 0.54% (n = 330,000); in the data active = growth inhibition above about 68%;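 also: plate controls were untreated wells for no effect and antibiotic for full effect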
# Mtb bLac sens: beta-lactam sensitization of Mtb H37Rv, H37Rv; inhibition, % at 25 µM; actives 0.27% (n = 330,000); M. tuberculosis H37Rv growth with meropenem, percent inhibition; call rule not given here;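 also: growth measured after seven days incubation then overnight dye step; 0% = bacteria only wells and 100% = bacteria with antibiotic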
# CCHF vOTU inh-2: CCHFV vOTU protease inhibitors, confirmation, biochemical, Pep-AMC substrate, fluorescence | Recombinant CCHFV vOTU | AID 686976, 2013 | inhibition, % at 11.5 µM | shares compounds with CCHF vOTU inh-1 | actives 17% (n = 1,900)
# Numbers without * were called inactive; i = inactive; u = inconclusive; x = no result shown. Hits are enriched below; roughly 1.3% of the tested compounds scored in any of these assays. Rule as the data show it, unless noted: active = inhibition above about 30%; inactive = the rest.
SMILES,CCHF vOTU inh-1,Sa RN4220 lethal,SARS 3CLpro inh,MazF activator,Sa ugtP lethal,Mtb bLac sens,CCHF vOTU inh-2
O=C(NN=Cc1ccc(O)c([N+](=O)[O-])c1)C1CC1(c1ccccc1)c1ccccc1 (configuration not stated),x,7,x,x,3,x,x
Cc1cc(C(F)(F)F)nc(SCc2ccc(C(=O)O)o2)n1,41*,5,0,5,-6,-2,-10
COc1cc(C=NNc2ccc3ccccc3c2)ccc1OC(=O)c1ccco1,x,3,x,x,0,x,x
O=C1/C(=N\S(=O)(=O)c2cccs2)C([n+]2ccccc2)=C([O-])c2ccccc21,49*,8,4,-2,8,1,89*
CC1CCCN(c2ccc(C(=O)NCc3ccc4c(c3)OCO4)cc2[N+](=O)[O-])C1 (configuration not stated),31*,-6,4,4,2,18,-12
CCc1nnc(NS(=O)(=O)c2ccc(NC=CC(=O)c3ccc(C)cc3)cc2)s1,x,8,x,x,-11,x,x
Oc1ccc(C=Nc2cccc3ncccc23)c(O)c1,44*,-2,-5,16,-3,4,-10
Cc1cc(NS(C)(=O)=O)c(=O)n(Cc2cccc(C(F)(F)F)c2)c1,31*,x,x,-10,x,x,-25
COc1cccc(C(=O)Oc2ccc(C=NNC(=O)c3ccncc3)cc2OC)c1,x,-5,x,x,-3,x,x
O=[N+]([O-])c1ccc(N/N=C/c2c[nH]c3ccccc23)c(S(=O)(=O)Nc2ccc(Cl)cc2)c1,3,x,-2,0,x,-6,x
Cc1ccc(NC(=O)CCC(=O)NN=Cc2ccco2)c(C)c1,x,6,x,x,-4,x,x
Cc1ccc(OCc2cc(C(=O)N3CCCCCCC3)no2)cc1C,7,7,-4,3,0,7,x
COc1cc(/C=C2\C(=O)N(c3ccc(S(N)(=O)=O)cc3)N=C2C)ccc1OC(=O)c1ccco1,48*,8,5,5,15,93,-3
CCc1cccc(NC(=O)CN(C)S(=O)(=O)c2cccc3nsnc23)c1,36*,4,5,4,-6,-11,-3
O=C(NN=Cc1cn(Cc2ccccc2)c2ccccc12)c1ccncc1,x,3,x,x,3,x,x
Cc1nn(C)c(C(=O)N/N=C/c2ccccc2)c1[N+](=O)[O-],31*,x,5,11,x,-5,-13
CN(C1=C(NC(=O)c2ccccc2)C(=O)c2ccccc2C1=O)C1CCS(=O)(=O)C1 (configuration not stated),89*,32,0,x,48,8,78*
CC(=O)N1N=C(c2ccc(Cl)cc2)CC1c1ccc([N+](=O)[O-])cc1 (configuration not stated),-9,-1,3,9,6,1,x
CCCNC1=C(N(C(C)=O)c2cccc(F)c2)C(=O)c2ccccc2C1=O,70*,22,2,-2,20,99,46*
CC(=O)Nc1ccc(N/C=C/C(=O)c2ccco2)cc1,0,-17,1,-1,-3,-1,x
O=C(NN=Cc1ccc([N+](=O)[O-])cc1)c1cc(-c2ccc3c(c2)OCO3)n[nH]1,x,6,x,x,-3,x,x
COc1ccc(C2(c3ccc(OC)cc3)NC(=O)N(CC(=O)N(C)C3CCC(C)CC3)C2=O)cc1 (configuration not stated),30*,2,x,-3,2,95,2
COc1ccccc1-c1cccc(-c2nc(C(=O)N3CCCCC3)cc3c2[C@H](CCO)N(S(=O)C(C)(C)C)C3)c1 (some centres not stated),3,x,x,x,x,x,x
Cc1cccc(N2C(=O)c3cccc4c(N)ccc(c34)C2=O)c1,15,x,-27,i,x,-1,x
Nc1c(C(=O)Nc2ccc3c(c2)OCCO3)nnn1Cc1ccc(Br)cc1,31*,1,x,-1,-1,1,-9
SMILES,CCHF vOTU inh-1,Sa RN4220 lethal,SARS 3CLpro inh,MazF activator,Sa ugtP lethal,Mtb bLac sens,CCHF vOTU inh-2
CCOc1cc2c(C#N)c(N3CCCC3)nc(N)c2c(N)n1,-14,3,x,8,2,-21,x
CCOC(=O)c1cc(-c2csc(NN=Cc3ccccc3Cl)n2)on1,x,1,x,x,-11,x,x
COc1ccc(NS(=O)(=O)c2cc(NC(=O)c3ccc(=O)[nH]n3)ccc2C)cc1,31*,6,x,6,7,1,-10
COc1cc(C=C2C(=O)C=CC2=O)ccc1O,41*,x,x,x,x,x,-11
CCN1CCc2c(sc(NC(=O)Cc3ccccc3)c2C(N)=O)C1,4,-9,1,10,-6,9,x
COc1cc2c(C#N)c(N3CCN(C)CC3)nc(N)c2c(N)n1,-75,2,0,x,1,1,x
CC(=O)Nc1ccc(S(=O)(=O)Oc2ccc(C=N/N=C3/NC(=O)C(CC(=O)O)S3)cc2)cc1 (configuration not stated),x,1,x,x,6,x,x
N#Cc1cc([N+](=O)[O-])ccc1NC(=O)CSc1n[nH]c(=O)n1C1CC1,32*,4,x,4,0,-1,-15
CCc1ccc(NC(=O)C(=O)NN=C(C)CC(=O)NCCOC)cc1,x,3,x,x,3,x,x
COc1cc(C=NNC(=O)C(C)Nc2n[nH]c(=O)[nH]c2=O)cc(OC)c1O (configuration not stated),x,2,x,x,3,x,x
CCOC(=O)c1ccc(NC(=O)c2ccccc2[N+](=O)[O-])cc1,-8,6,7,-1,11,-2,x
O=C(COC(=O)c1ccc([N+](=O)[O-])s1)NC(=O)NCc1ccccc1,53*,18,6,2,23,64,48*
Cc1ccc([C@@H]2CC(=O)[C@@H]3CN(S(=O)(=O)c4ccc(C)cc4)[C@H](c4ccc(Cl)cc4)C[C@@H]3N2S(=O)(=O)c2ccc(Cl)cc2)cc1,31*,x,x,-13,x,x,-20
Nc1c(N(Cc2ccco2)C(=O)COc2ccccc2Cl)c(=O)[nH]c(=O)n1Cc1ccccc1,31*,4,x,1,4,4,-15
CCOC(=O)c1c(NC(=O)c2c(N)n(CCCOC)c3nc4ccccc4nc23)sc2c1CCCC2,-2,-9,-3,0,26,2,x
O=[N+]([O-])c1ccc(N/N=C/c2ccc(O)c(O)c2O)c(S(=O)(=O)N2CCOCC2)c1,34*,x,2,6,x,x,4
O=S(=O)(c1cccc(-c2csc(-c3ccccc3)n2)c1)N1CCOCC1,7,-8,0,-17,-10,4,x
Nc1c(C(=O)c2cccs2)oc2ccccc12,4,7,-4,1,-6,-6,x
CCOC(=O)N(CC)c1ccc(C(O)(C(=O)OCC)C(F)(F)F)cc1 (configuration not stated),31*,0,-1,3,1,-3,-12
O=C(c1ccc2nc(-c3ccco3)c(-c3ccco3)nc2c1)N1CCN(c2ccccc2)CC1,48*,2,-6,-8,-3,90,-8
C=C(C)CNC(=S)NN=Cc1ccc(NC(C)=O)cc1,x,6,x,x,9,x,x
